The structures appear in SMILES notation. Where “and” joins values, the source holds several entries; their conditions need not be identical. Equal entries are not always repeated. Records with an inconclusive call do not appear. Entries that show only a call come without a potency. Some structures have more than one record in an assay (separate samples or runs), and their calls can disagree. Calls of active or inactive are those of the source. Calls follow the shape of the dose curve; as a rule, active = well fitted activation curve with a large enough effect in the repeat runs; inconclusive = weak or mixed curves; inactive = flat fitted curve, though single readings scatter.
Potency is read from the fitted curve at half-maximal effect.

A short description of this assay: A CellTox Green Cytotoxicity Assay to monitor cytotoxicity in HEK293 cells - 40 hour (AID 1224871). Also: nearly all actives have a fitted effect of over 45% in size. Conditions: CellTox Green fluorescence; series mostly up to 76.8 µM; cytotoxicity increase: at the top concentration. The source says:
National Center for Advancing Translational Sciences [NCATS]
NIH Chemical Genomics Center [NCGC]
U.S. Environmental Protection Agency [EPA]
National Institutes of Environmental Health Sciences [NIEHS]
National Toxicology Program [NTP]
Cell-based models are critical for drug discovery. Determining the natural cytotoxic effects resulting from test compounds is an essential research activity. A CellTox Green Cytotoxicity Assay to monitor cytotoxicity in real time of continues cell culture during 40 hours of the compound treatment was used to screen Tox21 10K library compounds in Hek293 cells. CellTox Green Cytotoxicity Assay is a nonlytic, homogeneous, biofluorescent method to measure cytotoxicity in cell culture after experimental manipulation. The assay system uses a proprietary asymmetric cyanine dye that is excluded from viable cells but preferentially stains the dead cell's DNA. […] Viable cells produce no appreciable increases in fluorescence. Therefore, the fluorescence signal produced by the binding interaction with dead cell DNA is proportional to cytotoxicity.
The mixture of Hek293 cell suspension and reagents were dispensed at 600cells/6 ul/well in 1536-well tissue culture treated black solid bottom plates using a Multidrop dispenser. After the assay plates were incubated at a 37 C/5% CO2 incubator for 5 hours, 23 nL of compounds dissolved in DMSO, positive and negative controls was transferred to the assay plate by a pintool work station. The plates were incubated at 37 C for 40 hours. The fluorescence intensity were measured at 0h, 8h, 16h, 24h, 32h and 40h time points using ViewLux plate reader during compound treatment.
Regarding `CC(=O)C1(C)CC2=C(CCCC2(C)C)CC1C` (stereo not given), the Potency was 41.6 µM (active).
Same read-out and setting: the entry for `CCC(C)OC(=O)c1ccc(O)cc1` (stereo not given) is “inactive”.
Still for that read-out and setting: the entry for `CC(CCC(=O)O)(c1ccc(O)cc1)c1ccc(O)cc1` is “inactive”; for `Cc1c(OCC(F)(F)F)ccnc1CS(=O)c1nc2ccccc2[nH]1` (stereo not given) it is “inactive”; for `COC(=O)c1ccccc1` it is “inactive”.
For the compound `O=C(/C=C/c1ccccc1)OCc1ccccc1`, the Potency result is “inactive”.
Same read-out and setting: the entry for `NNc1ccc(C(=O)O)cc1` is “inactive”.
For `CC(C)=CCCC(C)CCO` (stereo not given), the “cytotoxicity increase” value was -5.82% (inactive).
Regarding `Nc1ccc(Cl)cc1Cl`, the Potency result is “inactive”.
Take `CCOCCOCCO`: the Potency result is “inactive”.
On to `OCCO`, for which the “cytotoxicity increase” value was -20.9% (inactive).
`O=C1OC2(c3cc(Br)c(O)c(Br)c3Oc3c2cc(Br)c(O)c3Br)c2c(Cl)c(Cl)c(Cl)c(Cl)c21`: the Potency is 4.91 µM (active) and 29.7 µM (active).
Same read-out and setting: the entry for `Cc1ncc[nH]1` is “inactive”.
With `Cc1[nH]c(=O)c(C#N)cc1-c1ccncc1`, the Potency entry is “inactive”.
Consider `C[C@]12CC[C@H]3[C@@H](CCC4=CC(=O)CC[C@@]43C)[C@@H]1CC[C@@H]2C(=O)CO`, for which the “cytotoxicity increase” value is 27.9% [at 35.3 µM] (inactive).
With `CCCCOCCOCCO`, the Potency result was “inactive”.
On the same count and under the same terms, the entry for `CCCCC(CC)COCC1CO1` (stereo not given) is “inactive”; for `O=C(/C=C/C=C/c1ccc2c(c1)OCO2)N1CCCCC1` it is “inactive”.
With `OC1CCCCCCCCCCC1`, the Potency result is “inactive and 43.6 µM (active)”.
As for `CCCCCCCCCC(=O)OC`, the Potency entry is “inactive”.
For `CN(C)c1nc(N(C)C)nc(N(C)C)n1`, the Potency entry is “inactive”.
Take `O=S(=O)(O)c1ccc(O)cc1`: the Potency entry is “inactive”.
Same read-out and setting: the entry for `O=CCc1ccccc1` is “inactive”.
Same read-out and setting: the entry for `CN(C)CCN(Cc1cccs1)c1ccccn1` is “inactive”.
Regarding `c1cc(N(CC2CO2)CC2CO2)ccc1OCC1CO1` (stereo not given), the “cytotoxicity increase” value is 10.8% (inactive).
For the compound `COC(=O)C1=C(C)NC(C)=C(C(=O)OCCN(C)Cc2ccccc2)C1c1cccc([N+](=O)[O-])c1` (stereo not given), the “cytotoxicity increase” value was 5.79% [at 35.3 µM] (inactive).
`C[C@]12CCC(=O)C=C1CC[C@@H]1[C@@H]2C(=O)C[C@@]2(C)[C@H]1CC[C@]2(O)C(=O)CO`: the Potency entry is “inactive”.
Take `C#C[C@]1(O)CC[C@H]2[C@@H]3CCC4=Cc5oncc5C[C@]4(C)[C@H]3CC[C@@]21C`: the Potency is 49 µM (active).
For `c1cc(-c2ccncc2)ccn1`, the Potency result is “inactive”.
Turning to `CCOC(=O)C(C#N)=C(c1ccccc1)c1ccccc1`, the “cytotoxicity increase” value was -7.49% [at 35.3 µM] (inactive).
`COC(C)COC(C)COC(C)CO` (stereo not given): the Potency entry was “inactive”.
As to `Brc1cc(Oc2cc(Br)c(Br)c(Br)c2Br)c(Br)c(Br)c1Br`, the Potency result was “inactive”.
For `O=C(Nc1ccc(Cl)cc1)Nc1ccc(Cl)c(Cl)c1`, the Potency result is “inactive and 8.71 µM (active)”.
Take `CC(C)=CCC/C(C)=C\CO`: the Potency entry is “inactive”.
As to `O=C(Nc1ccc([N+](=O)[O-])cc1Cl)c1cc(Cl)ccc1O`, the Potency is 24.5 µM (active) and 13.1 µM (active).
`CCCc1c(OCCCCc2nn[nH]n2)ccc(C(C)=O)c1O`: the Potency result was “inactive”.
Same read-out and setting: the same measure for `O=C(c1ccccc1)c1ccc(O)cc1O`: “inactive”.
Consider `Cc1ccc(C)c(O)c1C`, for which the Potency result is “inactive”.
As for `CC1=CC2C3CC(C=C3C)C2C1` (stereo not given), the Potency result was “inactive and 38.9 µM (active)”.
Consider `COc1ccc(C(=O)CC(=O)c2ccc(C(C)(C)C)cc2)cc1`, for which the “cytotoxicity increase” value was 2.75% (inactive).

The record behind these values is PubChem BioAssay (Tox21).
